Bioassay records from PubChem.
Rows were chosen to be rich in hits. Some 2.2% of all compounds tested hit in one or more screens of this group.
ADAM10 inh: ADAM10 inhibition, QFRET primary screen. hit rate 0.62% among 370,000. recombinant ADAM10, EDANS/DABCYL FRET peptide cleavage, 3 h. inhibition, % at 7 µM;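 active means inhibition above a per-campaign cutoff equal to the mean of compounds falling between control-based bounds plus 3 SD, cut at about 20% in these data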;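 further: 0% = DMSO wells while the 100% control is not disclosed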
proKLK7 act: proKLK7 (human) activation, primary screen | hit rate 0.9% among 370,000 | AID 652039 | P49862 | activation, % at 7 µM | purified proKLK7, EDANS-DABCYL substrate fluorescence; 100% is mature enzyme control, 0% vehicle;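 active means activation above the mean of all tested compounds plus 3 SD, computed per campaign excluding outliers beyond control limits, cut at about 13% in these data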
Target sequence (P49862 whole entry, looked up): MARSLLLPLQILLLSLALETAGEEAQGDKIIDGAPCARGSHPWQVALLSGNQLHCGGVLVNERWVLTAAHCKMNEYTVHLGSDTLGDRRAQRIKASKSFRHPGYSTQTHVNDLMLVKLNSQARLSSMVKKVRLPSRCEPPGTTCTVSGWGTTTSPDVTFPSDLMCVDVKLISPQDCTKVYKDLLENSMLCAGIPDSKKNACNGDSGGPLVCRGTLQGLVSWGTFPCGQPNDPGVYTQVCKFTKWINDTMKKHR
ADAM17 inh: ADAM17 inhibition, QFRET primary screen. P78536. recombinant ADAM17, EDANS/DABCYL FRET peptide cleavage. inhibition, % at 6.95 µM. hit rate 0.83% among 370,000. AID 720648;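 active means inhibition above the mean of compounds lying between control limits plus 3 SD, set per campaign, cut at about 8.5% in these data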;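 further: 0% = DMSO-only wells as the low control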
GC-B act: GC-B (human) receptor activation. P20594. HEK293-GC-B cells, CNP EC30, cGMP TR-FRET; 0% at EC30 CNP, 100% saturating CNP. activation, % at 10 µM. AID 1920062. hit rate 0.11% among 370,000;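 active means activation at 10 µM reaching about 35% in either raw or pattern-adjusted values, limit read from the data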
NPR1 activator: GC-A (human) enzyme activation | P16066 | HEK293 GC-A cells, cGMP TR-FRET, EC30 ANP; 0% at EC30 ANP, 100% saturating ANP | activation, % at 10 µM | hit rate 0.14% among 370,000 | AID 1671463; in the data active means activation above about 40%
* = called active by the depositor; i = inactive; . = no result given.

SMILES	ADAM10 inh	proKLK7 act	ADAM17 inh	GC-B act	NPR1 activator
COc1cc(/C=N/NC(=O)c2cccnc2)ccc1OCC(=O)Nc1ccccc1Cl	2	0	0	3	0
COc1ccc(OC)c(/C=N/NC(=O)C(=O)N/N=C/c2cc(OC)ccc2OC)c1	-4	3	-2	-2	0
CCOC(=O)COc1cc(OCC(=O)OCC)c2c3c(c(=O)oc2c1)CCCC3	-313	2	-127	13	13
COC(=O)C1(C(=O)OC)NOC2C(=O)N(c3ccc(Cl)cc3Cl)C(=O)C21 (configuration not stated)	12	0	11*	3	-1
O=C1c2ccccc2NC2(CCCC2)N1N=C1CCCC1	-142	9	-50	3	-2
Cc1cc(C(=O)Cn2ncc(Cl)c(Cl)c2=O)c(C)n1CC(F)(F)F	-6	0	0	56*	45*
N#Cc1c2c(c(Nc3ccccc3)n3c1nc1ccccc13)CCC2	-7	0	-3	8	54*
Cc1cc(C)c2sc(NNC(=O)c3ccc(S(=O)(=O)N4CCc5ccccc5C4)cc3)nc2c1	11	-1	11*	0	-2
Cc1cc(NC(=O)COc2ccc(Cl)cc2Cl)n(-c2ccccc2)n1	4	1	1	6	1
COCc1cccc(NC(=O)Cc2cccc3ccccc23)c1	8	0	5	0	2
Cc1ccc2c(c1)[C@H]1[C@H](CO2)[C@H](c2ccccc2)[C@]2(C)C(=O)Nc3ccccc3C(=O)N12	12	-1	2	-9	-8
CCN1CCCCC(NC(C)=O)C1=O (configuration not stated)	-23	0	-10	4	3
O=C(CCCN1C(=O)/C(=C\c2ccccc2)SC1=S)Nc1ccc(O)cc1	24*	0	5	-2	-2
O=C(NCCOc1ccccc1)C1Nc2ccc(C(F)(F)F)cc2C2c3ccccc3CC12 (configuration not stated)	-6	0	-3	2	-1
O=C(NN=Cc1cccc(OCc2ccccc2)c1)c1cc(-c2ccc(Cl)cc2)n[nH]1	-30	2	-9	1	2
COc1cc2c(cc1OC)C(c1ccccc1)N(C(=O)c1ccccc1)CC2 (configuration not stated)	17	0	1	-16	-26
CCC(=O)OCCNc1cc(Sc2nc3ccccc3[nH]2)c2nonc2c1[N+](=O)[O-]	5	0	2	27	43*
CN(C)C(=O)CN1c2cccc3cccc(c23)S1(=O)=O	-207	7	-85	-2	2
O=C(CSC1=NNC(c2ccccn2)S1)Nc1ccccc1 (configuration not stated)	2	0	2	6	1
C[C@H](CO)N1C[C@H](C)[C@@H](CN(C)C(=O)Nc2ccc3c(c2)OCO3)Oc2c(NC(=O)Nc3ccc(C(F)(F)F)cc3)cccc2C1=O	11	0	9.4*	-5	-4
COC(=O)C1CN(CCc2ccccc2)CCS(=O)(=O)N1Cc1ccc(C(F)(F)F)cc1 (configuration not stated)	1	0	-1	0	-2
CC(=O)Nc1ccc(Nc2nc(C)c([N+](=O)[O-])c(Nc3ccc(NC(C)=O)cc3)n2)cc1	12	1	7	38*	33
O=C(COc1ccccc1)NCCSCc1ccc(Cl)cc1	0	-1	8.6*	-4	-1
O=C(CN(c1cccc(C(F)(F)F)c1)S(=O)(=O)c1ccc(Cl)c([N+](=O)[O-])c1)NCc1ccc(F)cc1	20*	0	4	-5	-20
COc1cc(-c2nc3cnccn3c2Nc2ccc(C(C)C)cc2)ccc1O	-161	2	-65	1	55*
SMILES	ADAM10 inh	proKLK7 act	ADAM17 inh	GC-B act	NPR1 activator
O=C1OCCC1Sc1nc2cc(Cl)ccc2s1 (configuration not stated)	-3	0	-4	54*	38
CS(=O)(=O)N1CCC[C@]2(CC[C@H](CCC#N)O2)C1	-3	0	-2	-2	-1
CCN(CC(=O)NCc1cccs1)C(=O)/C=C/c1ccc(OC)cc1OC	-17	0	-8	-11	1
CC1(C)C(C=C(Cl)Cl)C1C(=O)Nc1ccc([N+](=O)[O-])cc1 (configuration not stated)	25*	0	11*	-2	3
COc1cccc(N(C(=O)Cn2nnc(-c3ccc(C)cc3)n2)C(C(=O)NC(C)(C)C)c2c[nH]c3ccccc23)c1 (configuration not stated)	23*	1	12*	1	-11
C#CCNC(=O)CSCc1nc(-c2ccc(OCC)cc2)oc1C	-8	.	-6	-10	-1
Cc1c(CN2CCCC(CO)(Cc3cccc(Cl)c3)C2)cnn1C (configuration not stated)	10	0	-3	-7	-5
CC[C@H](CCCc1ccc(OC)cc1)CCC(=O)N(c1ccccc1)c1ccccc1	4	0	0	0	-5
Cc1ccc2c(CC(=O)OC3CCOC3=O)coc2c1 (configuration not stated)	-9	0	-2	2	43*
Cn1c(=O)c(-c2ccccc2)c(O)c2ccccc21	-7	0	-3	3	1
COC(=O)c1cc(-c2ccc(Cl)s2)c(=O)n2c1CCC2	-417	4	-99	-5	5
COc1ccc(OC)c2c1C(=O)C(Cl)=C(Cl)C2=O	-2	7	-3	22	43*
CCCN(CCC)CCCNC(=O)c1cc2cc3ccc(OC)cc3nc2o1	i	61*	i	-1	2
COc1ccc2cc3cc(C(=O)Nc4ccc(F)cc4)sc3nc2c1	-49	.	-15	-6	-7
COC(=O)c1ccc2nc(-c3ccccc3)c(Cc3ccc(C)cc3)n2c1	-74	-4	-20	39*	30
CC(C)c1ccc(C2NC(=S)NC3=C2C(=O)CC(C)(C)C3)cc1 (configuration not stated)	-15	0	-2	2	43*
O=C(COC(=O)c1ccccc1C(=O)c1ccccc1)Nc1ccc(SC(F)F)cc1	16	-1	9.0*	0	0
COc1ccccc1-c1cc(C(F)(F)F)nc(N2CCCC2)n1	-3	1	-2	-1	-8
COC(=O)[C@]1(CNC(C)=O)CC(=O)N(Cc2ccc(Cl)cc2)[C@@H]1c1ccc(OC)cc1	4	1	6	-12	-5
Oc1ccc(N2CCN(C(c3cccs3)c3nnnn3CCc3ccccc3)CC2)cc1 (configuration not stated)	21*	1	2	-21	-26
